# Results from PubChem BioAssay (NCATS).
# “And” between values parts separate entries of the source, which are not always exact repeats. Equal entries are not always repeated. Inconclusive results are not listed. Values without a mark were called inactive. The source made the active and inactive calls. Calls follow the shape of the dose curve; as a rule, active = well fitted curve in the direction sought with a large enough effect; inconclusive = small, poorly fitted or top-dose-only effect, or another doubt; inactive = no such curve, though single readings can be large; an effect the other way counts as inactive or inconclusive.
# How the values were obtained:
# [1] = biological target: Cellular tumor antigen p53 (Homo sapiens) (UniProt P04637); assay: Primary qHTS for small molecule compounds that upregulate eGFP-tagged delta133p53alpha (in N-terminal) cells. (AID 2060322); settings: NCI-H358 eGFP-delta133p53alpha fluorescence, 24 h; activation: hits give high values; also: nearly all actives have a fitted effect of over 75% in size; also: potency is read from the fitted curve at half-maximal effect;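 as to activation: series mostly up to about 56 µM; 0% = DMSO vehicle and 100% = reference activator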
# Method in brief: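 NCI-H358 cells pre-induced 24 h with 10 ng/ml doxycycline to express N-terminal eGFP-delta133p53alpha, then dosed 24 h at 37C without doxycycline; fixed, Hoechst-stained, GFP intensity by laser scanning cytometry, normalized to DMSO (0%) and 57.5 uM 5-azacytidine (100%).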
# [2] = BET inhibitor-based combinations targeting novel dependencies in MECOM-rearranged (r) AML: SET-2 cell line (AID 2202231); settings: SET-2 AML cells viability, CellTiter-Glo luminescence, 48 h; viability: hits give low values, concentration not given here; also: nearly all actives have a fitted effect of over 35% in size; also: potency is read from the fitted curve at half-maximal effect;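 as to viability: plate controls were DMSO treated cells for no effect and wells without cells for full effect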
# Method in brief: (§1)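 Here, 11-point titrations of each agent were applied to 500 seeded cells and incubated 48 hr; CellTiter-Glo signal, scaled against DMSO and empty wells, was integrated as AUC, then Z-scored within the individual line.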
# [3] = BET inhibitor-based combinations targeting novel dependencies in MECOM-rearranged (r) AML: OCI-AML3 cell line (AID 2202232); settings: Potency: OCI-AML3 viability; also: nearly all actives have a fitted effect of over 35% in size; also: potency is read from the fitted curve at half-maximal effect
# Method in brief: as §1
# [4] = BET inhibitor-based combinations targeting novel dependencies in MECOM-rearranged (r) AML: MV-4-11 cell line (AID 2202233); also: nearly all actives have a fitted effect of over 45% in size; also: potency is read from the fitted curve at half-maximal effect
# Method in brief: (§2)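 Normalized to DMSO and empty-well controls, the luminescence data from CellTiter-Glo after 48 hr drug exposure were fitted across 11 concentrations. Reported metrics are area under the dose-response curve and its Z-transformed form.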
# [5] = BET inhibitor-based combinations targeting novel dependencies in MECOM-rearranged (r) AML: HNT-34 cell line (AID 2202234); also: nearly all actives have a fitted effect of over 35% in size; also: potency is read from the fitted curve at half-maximal effect
# Method in brief: as §2
# [6] = BET inhibitor-based combinations targeting novel dependencies in MECOM-rearranged (r) AML: UCSD-AML1 cell line (AID 2202235); also: nearly all actives have a fitted effect of over 40% in size; also: potency is read from the fitted curve at half-maximal effect
# Method in brief: as §2
# [7] = BET inhibitor-based combinations targeting novel dependencies in MECOM-rearranged (r) AML: AML-191 cell line (AID 2202236; also: nearly all actives have a fitted effect of over 35% in size; also: potency is read from the fitted curve at half-maximal effect)
# Method in brief: as §1
# [8] = biological target: Retinaldehyde dehydrogenase 3 (Homo sapiens) (UniProt P47895); assay: qHTS for Inhibitors of the Aldehyde Dehydrogenase Family (ALDH1A3) Primary screen (AID 2061315);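 also: plate controls were DMSO vehicle for no effect and reference inhibitor for full effect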
# [9] = BET inhibitor-based combinations targeting novel dependencies in MECOM-rearranged (r) AML: AML-194 cell line (AID 2202237; also: nearly all actives have a fitted effect of over 40% in size; also: potency is read from the fitted curve at half-maximal effect)
# Method in brief: as §1
# Chain of Cellular tumor antigen p53 (Homo sapiens) (P04637 whole entry, looked up): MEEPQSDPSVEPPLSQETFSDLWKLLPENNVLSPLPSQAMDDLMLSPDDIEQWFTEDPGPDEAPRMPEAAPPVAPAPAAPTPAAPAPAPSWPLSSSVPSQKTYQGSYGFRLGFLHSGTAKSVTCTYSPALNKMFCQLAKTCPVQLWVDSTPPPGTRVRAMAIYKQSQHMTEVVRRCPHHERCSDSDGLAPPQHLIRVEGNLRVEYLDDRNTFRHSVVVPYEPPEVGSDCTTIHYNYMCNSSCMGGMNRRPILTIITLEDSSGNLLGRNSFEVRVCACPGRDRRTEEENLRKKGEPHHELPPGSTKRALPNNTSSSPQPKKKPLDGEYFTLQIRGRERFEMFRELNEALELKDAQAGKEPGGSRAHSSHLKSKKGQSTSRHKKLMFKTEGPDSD
SMILES,activation [1],viability [2],Potency [3],Potency [4],Potency [5],Potency [6],Potency [7],Potency [1],Potency [2],Potency [8],Potency [9]
Cc1nc(-c2ccc(OCC(C)C)c(C#N)c2)sc1C(=O)O,4.32% and -8.37%,109%,inactive,inactive,inactive,inactive,inactive,,,,
Cc1cc(Nc2ncc3c(n2)N(C)C(=O)N(c2cc(NC(=O)c4cccc(C(F)(F)F)c4)ccc2C)C3)n(C)n1,,,0.296 µM (active),0.0372 µM (active),0.0263 µM (active),0.417 µM (active),0.235 µM (active),0.432 µM (active),0.833 µM (active),,
Clc1ccc(C(Cn2ccnc2)OCc2c(Cl)cccc2Cl)c(Cl)c1 (stereo not drawn),27.9% and 17%,,10.5 µM (active),18.6 µM (active),26.3 µM (active),inactive,,,26.3 µM (active),inactive,18.6 µM (active)
Cn1nnc2c(C(N)=O)ncn2c1=O,0% and 2.62%,102%,inactive,inactive,inactive,,,,,,
Cc1cc(=O)oc2cc(O)ccc12,-17.5% and -1.39%,111%,inactive,inactive,inactive,inactive,inactive,,,,
O=C(NOCC(O)CO)c1cc(Br)c(F)c(F)c1Nc1ccc(I)cc1F (stereo not drawn),6.51%,95.8%,0.0166 µM (active),0.209 µM (active),1.05 µM (active),,,,,,
COc1ccc2nc3cc(Cl)ccc3c(Nc3cc(CN4CCCC4)c(O)c(CN4CCCC4)c3)c2n1,55.3%,,7.42 µM (active),4.68 µM (active),11.8 µM (active),8.33 µM (active),10.5 µM (active),,7.42 µM (active),,
N#Cc1cc(NC(=O)Nc2nnc(-c3ccncc3)s2)ccc1-c1cn[nH]c1,-26.3%,111%,inactive,inactive,inactive,inactive,inactive,,,,
Cc1cc(Nc2nc(N[C@@H](C)c3ccc(F)cc3)c(C#N)cc2F)n[nH]1,,,0.525 µM (active),0.662 µM (active),,0.525 µM (active),0.105 µM (active),16.9 µM (active),,inactive,0.166 µM (active)
CCNC(=O)c1cc2c(-c3cc(OCCN4CCCC4)c(Cl)cc3Cl)nc(N)nc2s1,-12.6%,,2.04 µM (active),0.363 µM (active),1.82 µM (active),1.29 µM (active),1.82 µM (active),,2.88 µM (active),,
Nc1ccccc1NC(=O)c1ccc(CNc2nccc(-c3cccnc3)n2)cc1,65.9%,,1.32 µM (active),0.662 µM (active),1.86 µM (active),,1.66 µM (active),,1.66 µM (active),inactive,1.66 µM (active)
COc1ccc2[nH]c(S(=O)Cc3ncc(C)c(OC)c3C)nc2n1 (stereo not drawn),10.7% and 10%,109%,,,,inactive,inactive,,,inactive,inactive
O=C(Nc1ccc2[nH]nc(-c3ccncc3)c2c1)[C@@H]1CCN(CC(=O)N2CCN(c3ccc(-c4ncccn4)cc3)CC2)C1,4.47%,,0.235 µM (active),1.66 µM (active),1.05 µM (active),2.63 µM (active),2.09 µM (active),,23.5 µM (active),,
CC(C)C[C@@H](C(=O)N[C@H](C(=O)OC1CCCC1)c1ccccc1)[C@H](O)C(=O)NO,10.8%,,13.2 µM (active),3.32 µM (active),18.6 µM (active),20.9 µM (active),20.9 µM (active),,14.8 µM (active),,
CN(C(Cc1ccc(OS(=O)(=O)c2cccc3cnccc23)cc1)C(=O)N1CCN(c2ccccc2)CC1)S(=O)(=O)c1cccc2cnccc12 (stereo not drawn),8.08%,92.1%,inactive,7.42 µM (active),,,,,,,
CCOc1cc(N2CCC(O)CC2)ccc1Nc1ncc2c(n1)N(C)c1ccccc1C(=O)N2C,72.4%,,3.32 µM (active),2.95 µM (active),14.8 µM (active),8.33 µM (active),,,14.8 µM (active),,
CCCN[C@H]1CCc2nc(N)sc2C1,9.21% and 7.7%,116%,inactive,0.934 µM (active),inactive,inactive,inactive,,,,
CCOc1cc(C(C)(C)C)ccc1C1=N[C@@](C)(c2ccc(Cl)cc2)[C@@](C)(c2ccc(Cl)cc2)N1C(=O)N1CCN(CC(=O)N2CCOCC2)CC1,35.5%,,11.5 µM (active),1.63 µM (active),,4.09 µM (active),7.28 µM (active),,,inactive,9.17 µM (active)

SMILES,activation [1],viability [2],Potency [3],Potency [4],Potency [5],Potency [6],Potency [7],Potency [1],Potency [2],Potency [8],Potency [9]
COc1c2occc2cc2ccc(=O)oc12,-0.837% and 22.7%,98.3%,10.5 µM (active),inactive,inactive,inactive,inactive,,,,
O=C(O)c1cc(O)c2c(c1)C(=O)c1cccc(O)c1C2=O,-15.1%,115%,5.9 µM (active),inactive,inactive,inactive,inactive,,,,
Oc1cc(-c2nc(-c3ccccc3)[nH]c2-c2ccncc2)ccc1Cl,22.4%,,4.17 µM (active),14.8 µM (active),7.42 µM (active),,,,,inactive,
C[C@H](NC(=O)c1sccc1OCc1ccc(Cl)cc1)c1ccccc1,16.4%,,inactive,13.2 µM (active),inactive,inactive,inactive,,16.6 µM (active),,inactive
Nc1ccc(S(N)(=O)=O)cc1,-29.9% and 4.8%,93.8%,inactive,inactive,inactive,inactive,inactive,,,,inactive
O=C(CN1C(=O)C2(CCCC2)NC[C@H]1c1cc(F)cc(F)c1)Nc1ccc2c(c1)C[C@@]1(C2)C(=O)Nc2ncccc21,22.6%,98.8%,inactive,inactive,inactive,inactive,inactive,,,,inactive
CC(C)C[C@H](NC(=O)[C@H](CCc1ccccc1)NC(=O)CN1CCOCC1)C(=O)N[C@@H](Cc1ccccc1)C(=O)N[C@@H](CC(C)C)C(=O)[C@@]1(C)CO1,,,0.0209 µM (active),0.0209 µM (active),0.0235 µM (active),0.0417 µM (active),0.0525 µM (active),110 nM (active) and 273 nM (active),0.0833 µM (active),,0.0525 µM (active)
CC1CNc2c(cccc2S(=O)(=O)N[C@@H](CCCN=C(N)N)C(=O)N2CC[C@@H](C)C[C@@H]2C(=O)O)C1 (stereo partly drawn),8.55%,116%,inactive,inactive,inactive,inactive,inactive,,,,inactive
CC(C)C[C@H](NC(=O)CNC(=O)c1cc(Cl)ccc1Cl)B1OC(=O)CC(CC(=O)O)(C(=O)O)O1 (stereo partly drawn),,,0.132 µM (active),0.132 µM (active),0.132 µM (active),0.166 µM (active),0.166 µM (active),9.68 µM (active),0.118 µM (active),,0.186 µM (active)
COC(=O)C1=C(C)NC(C)=C(C(=O)OCCCN2CCC(c3ccccc3)(c3ccccc3)CC2)C1c1cccc([N+](=O)[O-])c1 (stereo not drawn),2.93%,,29.5 µM (active),10.5 µM (active),18.6 µM (active),14.8 µM (active),26.3 µM (active),,18.6 µM (active),,20.9 µM (active)
O=C1C(Cl)=C(NCCN2CCOCC2)C(=O)c2ncccc21,,,3.72 µM (active),2.09 µM (active),5.9 µM (active),8.33 µM (active),7.42 µM (active),27.3 µM (active),3.72 µM (active),,7.42 µM (active)
O=C(O)c1cc(=O)[nH]c(=O)[nH]1,15.1% and 14.7%,111%,inactive,inactive,inactive,inactive,inactive,,,,inactive
CCCc1nc(C(C)(C)O)c(C(=O)O)n1Cc1ccc(-c2ccccc2-c2nn[nH]n2)cc1,-5.2%,116%,inactive,inactive,inactive,inactive,inactive,,,,inactive
COc1ccc(-c2cc(=O)c3c(O)cc(O[C@@H]4O[C@H](CO[C@@H]5O[C@@H](C)[C@H](O)[C@@H](O)[C@H]5O)[C@@H](O)[C@H](O)[C@H]4O)cc3o2)cc1O,25.9%,112%,inactive,inactive,inactive,inactive,inactive,,,,inactive
COc1cc(C)c(Sc2cnc(NC(=O)c3ccc(CNC(C)C(C)(C)C)cc3)s2)cc1C(=O)N1CCN(C(C)=O)CC1 (stereo not drawn),,,14.8 µM (active),4.17 µM (active),16.6 µM (active),14.8 µM (active),14.8 µM (active),43.2 µM (active),23.5 µM (active),,11.8 µM (active)
CN(C)c1ccc(C(=C2C=CC(=[N+](C)C)C=C2)c2ccc(N(C)C)cc2)cc1,-20.9%,,1.32 µM (active),0.662 µM (active),0.934 µM (active),1.05 µM (active),1.18 µM (active),,1.05 µM (active),,0.934 µM (active)
OCCN1C[C@H](O)[C@@H](O)[C@H](O)[C@H]1CO,-10.9%,115%,inactive,inactive,inactive,inactive,inactive,,,,inactive
Cc1ncc([N+](=O)[O-])n1CC(C)O (stereo not drawn),12.6% and -16.1%,124%,inactive,inactive,inactive,inactive,inactive,,,,inactive
